CHX counter – counter-screen hit for Shiga toxin inhibitors, cycloheximide; cell reporter, cycloheximide protein synthesis inhibition counterscreen; max response, %; hit rate 12% among 300,000; in the data active means max response mostly above about 13%, no sharp cut-off; inactive means mostly below about 14%; further: read at 38.3 µM for the half of the compounds with a filed dose; 0% is about no effect
Giardia FBPA inh – Giardia lamblia aldolase inhibition | Potency, µM (doses to about 59.6 µM), for inactives: at the top dose activity, negative = inhibition, hits mostly inhibitors | purified Giardia FBPA | AID 2451 | A8B2U2 | hit rate 0.71% among 290,000; further: potency means the concentration at half of the fitted maximal effect; on the % scale 0 is the no-effect control and ±100 the full control effect; nearly all actives have a fitted effect of over 55% in size
Target sequence (A8B2U2 whole entry, looked up): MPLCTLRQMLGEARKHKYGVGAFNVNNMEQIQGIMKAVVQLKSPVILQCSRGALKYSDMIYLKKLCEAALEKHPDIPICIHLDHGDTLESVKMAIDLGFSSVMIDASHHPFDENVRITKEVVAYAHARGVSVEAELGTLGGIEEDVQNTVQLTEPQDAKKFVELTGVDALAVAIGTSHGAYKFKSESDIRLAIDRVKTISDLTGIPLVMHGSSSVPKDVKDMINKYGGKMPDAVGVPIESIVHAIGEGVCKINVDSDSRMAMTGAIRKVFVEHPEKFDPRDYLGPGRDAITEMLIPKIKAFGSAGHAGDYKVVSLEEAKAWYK
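Giardia FBPA (40 nM reagent) was preincubated 10 min at RT with compound (up to 57.5 uM final), then substrate plus GAPDH/TPI/NAD/arsenate coupling system with diaphorase/resazurin was added; resorufin fluorescence (525/598 nm) was read after 20 min.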
Shiga inhibitor – blocks Shiga toxin action in Vero cells | Vero cells, Shiga toxin protein synthesis inhibition reporter | inhibition, % at 38.7 µM | hit rate 9.2% among 290,000; in the data active means inhibition mostly above about 28%, no sharp cut-off; inactive means mostly below about 43%; further: 0% is about no effect
Pf growth 48h – P. falciparum growth inhibition at 48 hours (one generation); P. falciparum luciferase growth in erythrocytes, 48 h; Potency, µM (titrated, usually from 28.7 µM), for inactives: top-dose activity change, negative = inhibition, most hits filed as inhibitors; hit rate 5.9% among 310,000; further: potency means the concentration at half of the fitted maximal effect; on the % scale 0 is the no-effect control and ±100 the full control effect
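Luminescence readout; reporter = integrated firefly luciferase in P. falciparum. RBC culture at 2% hematocrit, 0.1% parasitemia final, 37 C/5% CO2; decreased signal taken as growth inhibition.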
Pf growth 96h – inhibits malaria parasite growth, 96 h. P. falciparum luciferase reporter growth, 96 h. Potency, µM (highest dose often 28.7 µM), for the others: top-dose activity change, negative = inhibition, usual class: inhibitors. hit rate 6.9% among 320,000. AID 504834; further: potency means the concentration at half of the fitted maximal effect; on the % scale 0 is the no-effect control and ±100 the full control effect
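Compounds incubated with erythrocytes infected by luciferase-expressing P. falciparum (2% hematocrit, 0.05% parasitemia final) for 96 hours, 37 C in 5% CO2. Growth inhibition scored as decreased luciferase luminescence.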
NS1 inh – blocks influenza NS1 protein function; Potency, µM (highest dose often 46.1 µM), without a hit: top-dose activity, positive = more growth; hit rate 0.4% among 270,000; calls by dose curve; further: potency means the concentration at half of the fitted maximal effect; actives are rising curves; nearly all actives have a fitted effect of over 50% in size
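A cell-based growth assay was used: compounds that relieve NS1-induced slow growth of budding yeast raise OD600. Assay medium was yeast nitrogen base with ammonium sulphate and -URA supplement, pH 6.0, with 2% galactose.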
Numbers without * were called inactive; ? = inconclusive; / = not tested or not shown; + = active, no number; [ ] = dose if it differs, or a comment. Sampled rows, rich in hits. Any-hit rate of the full collection: about 21%. Unless noted, the call rests on the fitted dose curve; in most records, active means well fitted curve in the direction sought with a large enough effect; inconclusive means small, poorly fitted or top-dose-only effect, or another doubt; inactive means no such curve, though single readings can be large; an effect the other way counts as inactive or inconclusive.

SMILES	CHX counter	Giardia FBPA inh	Shiga inhibitor	Pf growth 48h	Pf growth 96h	NS1 inh
O=c1cccccc1NN=C1CCCCCC1	23*	-17%	82*	98%	306%	-4%
O=C(c1ccccc1[N+](=O)[O-])N1CCN(c2ccc(N3CCOCC3)nn2)CC1	/	/	/	-17%	-5%	/
CN(C)S(=O)(=O)c1ccc(C(=O)OCc2ccc([N+](=O)[O-])cc2)cc1	13*	4%	18	13%	7%	8%
CC(C)n1nc(C(=O)Nc2cccc(S(=O)(=O)NCc3ccco3)c2)c2ccccc2c1=O	17*	-4%	19	?	?	-2%
COc1cc(OC)c(C(=O)OCC(=O)Nc2nnc(-c3ccccc3)o2)cc1OC	/	/	/	20%	27%	/
O=c1c([N+](=O)[O-])cccn1Cc1cccc(Br)c1	8	1%	19	5%	26%	7%
O=C(Nc1ccc(F)cc1F)c1ccc(-n2cncn2)nc1	0	19%	-6	16%	15%	2%
O=C(NCc1nnc(SCC(=O)N2CCN(c3ccccc3)CC2)o1)c1c(F)cccc1Cl	-3	-29%	-6	-16%	10µM*	-18%
CCC(C)c1ccc(NC(=O)c2cccnc2)cc1 (stereo not given)	43*	-26%	59*	-27%	5%	-2%
Nc1nn(-c2ccccc2)c(N)c1N=Nc1ccccc1F	50*	-4%	+	320%	471%	-39%
O=C(NCCCc1ccccc1)c1ccc(-n2cncn2)c([N+](=O)[O-])c1	/	/	/	?	3%	/
CCCc1nc2ccc([N+](=O)[O-])cc2[nH]1	11	-6%	-7	14%	10µM*	-4%
Cc1cc2nc(SCC(=O)Nc3ccccc3C(=O)O)[nH]c2cc1C	15	5%	38*	78%	?	/
Cc1cc(C)nc(N/N=C/c2c[nH]c3ccccc23)n1	20*	-10%	50	0%	6%	/
Cc1noc(C)c1C(=O)N1CCC2(CCCN(c3ccccc3)C2)CC1	/	-10%	/	/	/	/
FC(F)(F)c1cccc(-c2nc3nc(Cl)c(Cl)nc3[nH]2)c1	50*	?	102*	28%	-99%	-41%
COc1ccc(-c2ccc(OC)cc2)cc1	34*	23%	13	?	82%	/
COc1ccc(NC(=O)c2cc(OC)c(OC)c(OC)c2Br)cc1OC	-4	1%	4	7%	?	-11%
CC(C)Cn1cnc2sc3c(c2c1=N)CCCC3	6	1%	33	/	/	-1%
CC(C)(C)c1ccc(C(=O)Nc2ccccc2NC(=O)c2ccco2)cc1	20*	?	29*	?	2%	0%
CCCc1cc(C(=O)Nc2cccc(Cl)c2C)no1	52*	10%	66*	102%	-17%	-19%
COc1c(C(=O)NNC(=O)c2ccccc2)csc1Br	35*	4%	48*	140%	169%	-4%
C/C(=N/NC(=O)CNC(=O)C1COc2ccccc2O1)c1ccc([N+](=O)[O-])cc1 (stereo not given)	-2	3%	-8	15%	26%	5%
CCc1c(C)nc2cc(-c3cc(OC)cc(OC)c3)nn2c1N1CCCC1	-4	-10%	-10	?	/	-56%
CC1CCc2c(sc(NC(=O)/C=C/c3cccs3)c2C(=O)O)C1 (stereo not given)	11	-4%	-3	6%	9.3µM*	-27%
SMILES	CHX counter	Giardia FBPA inh	Shiga inhibitor	Pf growth 48h	Pf growth 96h	NS1 inh
CC(C)(C)NC(=O)CSc1ccc(C(C)(C)C)cc1	11	0%	21	?	?	?
CCCc1cc(=O)[nH]c(NCCc2ccccc2)n1	-3	6%	3	?	13µM*	-1%
c1ccc2sc(SCN(C3CCCCC3)C3CCCCC3)nc2c1	/	/	/	/	/	-7%
CC(C)(C)OC(=O)NCC1CCC(C(=O)NC[C@H](CC(=O)O)c2ccc(Cl)cc2)CC1 (stereo not given in full)	-4	8%	-2	-10%	?	2%
CNC(=O)c1c(NC(=O)c2ccc(S(=O)(=O)N3CCCCC3C)cc2)sc2c1CCN(C)C2 (stereo not given)	-4	/	-5	?	10µM*	-7%
CN(C)c1cnn(-c2ccccc2)c(=O)c1Cl	43*	4%	146*	40%	21%	9%
COc1cc(/C=C/C(=O)Nc2ccc(N3CCCCC3)c(S(=O)(=O)Nc3ccccc3Cl)c2)cc(OC)c1OC	-1	-5%	-6	13µM*	4.1µM*	22%
O=S(=O)(NCCNS(=O)(=O)c1ccc(F)cc1)c1ccc(F)cc1	-1	-2%	-13	18%	/	-3%
Cc1cc(NC(=O)CSc2nnc(-c3cccc(Cl)c3)o2)no1	1	/	-3	?	2.9µM*	-3%
Cc1nc2cc(C(=O)O)ccc2s1	44*	4%	133*	132%	13%	-5%
Cc1c(C(=O)N2CCC(Cc3ccccc3)CC2)cccc1[N+](=O)[O-]	-5	-5%	-14	14%	103%	3%
Cc1cc(C)cc(NC(=O)CSCc2cc(=O)n3ccsc3n2)c1	-3	/	-11	-3%	-28%	8%
Cc1cc(C)cc(N(CCC#N)C(=O)CSc2ncnc3sccc23)c1	/	/	/	12µM*	?	/
C=CCNC(=O)c1ccc2c3n(nc2c1)-c1ccccc1CO3	27*	0%	46*	194%	242%	-61%
CC1(C)Cc2c(sc(NC(=O)C(=O)NCC3CCCO3)c2C(N)=O)CO1 (stereo not given)	-2	/	-4	-24%	?	-10%
CC(=O)Nc1ccc(S(=O)(=O)Nc2nc3c(s2)CCCC3)cc1	18*	17%	58*	22%	5%	4%
Cc1nc2ncnn2c(C)c1C/C=C/c1ccccc1	-4	-3%	-9	?	-27%	/
CC/C(=N\NC(=O)c1nnn(-c2nonc2N)c1-c1ccc2c(c1)OCO2)c1ccccc1	-6	2%	-3	?	?	14%
CCc1c(-c2ccccc2)[n+](=O)c2c(n1[O-])CCC2	-1	1%	-5	59%	-8%	8%
COc1ccc2c(c1OC)C(=O)N1C2SC(C)(C)[C@H]1C(=O)NCC(C)C (stereo not given in full)	1	?	-12	?	-22%	3%
Cc1ccsc1C(C(=O)NCc1ccccc1)N(C(=O)c1csnn1)c1ccccc1 (stereo not given)	-6	7%	-2	-10%	11%	0%
O=C(Cc1c(Cl)cccc1Cl)Nc1ccc(S(=O)(=O)Nc2ncccn2)cc1	-6	-27%	-13	8%	3%	8%
Cc1ccc(CNc2nc3ccccc3n2C)o1	54*	2%	51*	65%	25%	8%

From PubChem BioAssay
